This note sets out measurements from the supplement of paper PMC9262897, “Low-cost anti-mycobacterial drug discovery using engineered E. coli” (Nature Communications, 2022).

Counter-ions that a name gives are not always drawn. ± gives the standard deviation of the averaged measurements.

The subject of this assay is E. coli TESEC Mtb DapB. The assay can be described thus: growth (OD600 after 10 h); higher = more growth (less inhibition). The settings on record: arabinose induction (level): Low; compound 0.1 mM; raw OD600 reference: median of DMSO wells 0.227, cell-free background 0.041. The method, then:
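TESEC E. coli strains in which the native enzyme is deleted and replaced by arabinose-inducible Mtb Asd, DapB, CysH or TrpD, each grown in its selective medium. Strains were screened against the Prestwick library at 0.1 mM and 1% DMSO in 384-well format at low and high arabinose induction. Growth is read as OD600 after 10 h in triplicate.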
Regarding `CC(=O)Oc1cccc2c1C(=O)c1c(OC(C)=O)cc(C(=O)O)cc1C2=O` [Diacerein], the growth came out at 0.23 ± 0.015. The same measure for `COc1ccc(-c2cc(=S)ss2)cc1` [Anethole-trithione]: 0.218 ± 0.011; for `O=C(O)Cc1ccccc1Nc1c(Cl)cccc1Cl` [Diclofenac sodium]: 0.172 ± 0.014. As to `CCN1CCC[C@H]1CNC(=O)c1c(O)c(Cl)cc(Cl)c1OC` [Raclopride], the growth was 0.166 ± 0.019. With `COc1ccc(C[C@@H]2c3cc(OC)c(OC)cc3CC[N@+]2(C)CCC(=O)OCCCCCOC(=O)CC[N@@+]2(C)CCc3cc(OC)c(OC)cc3[C@H]2Cc2ccc(OC)c(OC)c2)cc1OC` [Cisatracurium besylate] the figure was 0.209 ± 0.021; with `CN(C)CCOC(=O)C(c1ccccc1)C1(O)CCCC1` (stereo not given) [Cyclopentolate hydrochloride], 0.231 ± 0.045; with `CCCCOc1ccc(C(=O)CCN2CCCCC2)cc1` [Dyclonine hydrochloride], 0.176 ± 0.012.

The molecule `CC[C@H]1OC(=O)[C@H](C)[C@@H](O[C@H]2C[C@@](C)(OC)[C@@H](O)[C@H](C)O2)[C@H](C)[C@@H](O[C@@H]2O[C@H](C)C[C@H](N(C)C)[C@H]2O)[C@](C)(O)C[C@@H](C)/C(=N\OCOCCOC)[C@H](C)[C@@H](O)[C@]1(C)O` [Roxithromycin] registered a growth of 0.0505 ± 0.00097. The same measure for `CCOC(=O)O[C@]1(C(=O)OCCl)CC[C@H]2[C@@H]3CCC4=CC(=O)C=C[C@]4(C)[C@H]3[C@@H](O)C[C@@]21C` [Loteprednol etabonate]: 0.233 ± 0.028. The same measure for `c1ccc2c(CC3=NCCN3)cccc2c1` [Naphazoline hydrochloride]: 0.21 ± 0.016.
